# In all, about 5,500 compounds went through this assay and about 2,000 (36%) were called active. Inconclusive results (about 18%) are left out. Some of the results follow. A number with no mark means an inactive call. No stated cut-off is given here; in the data, active means normalized growth mostly below about 0.91 (no sharp cut-off); inconclusive means no clear call, values can overlap the other calls; inactive means mostly above about 0.92.
# Assay: chemical genetic growth profiling, strain panel (AID 1159580);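 further: tested at 20 µM; growth read once vehicle control cultures reached saturation at 30 °C; 1 = growth at the plate median or of vehicle wells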
# Settings: growth OD
# [1] = S. cerevisiae deletion strains, locus YAL013W, strain DEP1, stronger effect = lower value
# [2] = S. cerevisiae deletion strains, locus YBR229C, strain ROT2, stronger effect = lower value
# [3] = S. cerevisiae deletion strains, locus YDL101C, strain DUN1, stronger effect = lower value
# [4] = S. cerevisiae deletion strains, locus YDL134C, strain PPH21, stronger effect = lower value
# [5] = S. cerevisiae deletion strains, locus YDR150W, strain NUM1, stronger effect = lower value
# [6] = S. cerevisiae deletion strains, locus YEL061C, strain CIN8, stronger effect = lower value
# [7] = S. cerevisiae deletion strains, locus YGR078C, strain PAC10, stronger effect = lower value
# [8] = S. cerevisiae deletion strains, locus YHR030C, strain SLT2, stronger effect = lower value
# [9] = S. cerevisiae deletion strains, locus YHR087W, strain rtc3, stronger effect = lower value
# [10] = S. cerevisiae deletion strains, locus YJR043C, strain POL32, stronger effect = lower value
# [11] = S. cerevisiae deletion strains, locus YJR075W, strain HOC1, stronger effect = lower value
# [12] = S. cerevisiae deletion strains, locus YKL190W, strain CNB1, stronger effect = lower value
# [13] = S. cerevisiae deletion strains, locus YLR039C, strain RIC1, stronger effect = lower value
# [14] = S. cerevisiae deletion strains, locus YLR058C, strain SHM2 (second series), stronger effect = lower value
# [15] = S. cerevisiae deletion strains, locus YLR085C, strain ARP6, stronger effect = lower value
# [16] = S. cerevisiae deletion strains, locus YLR262C, strain YPT6, stronger effect = lower value
# [17] = S. cerevisiae deletion strains, locus YML094W, strain GIM5, stronger effect = lower value
# [18] = S. cerevisiae deletion strains, locus YMR219W, strain ESC1, stronger effect = lower value
# [19] = S. cerevisiae deletion strains, locus YMR263W, strain SAP30, stronger effect = lower value
# [20] = S. cerevisiae deletion strains, locus YMR307W, strain GAS1, stronger effect = lower value
# [21] = S. cerevisiae deletion strains, locus YNL153C, strain GIM3, stronger effect = lower value
# [22] = S. cerevisiae deletion strains, locus YNL298W, strain CLA4 (second series), stronger effect = lower value
# [23] = S. cerevisiae deletion strains, locus YNL322C, strain KRE1, stronger effect = lower value
# [24] = S. cerevisiae deletion strains, locus YNR030W, strain Alg12, stronger effect = lower value
# [25] = S. cerevisiae deletion strains, locus YPL055C, strain LGE1, stronger effect = lower value
# [26] = S. cerevisiae deletion strains, locus YPL241C, strain CIN2, stronger effect = lower value
# [27] = S. cerevisiae deletion strains, locus YPR135W, strain CTF4, stronger effect = lower value
smiles,measurement,setting,value
CC(=O)C1C(=O)CC(c2ccc(Cl)cc2)CC1=O (stereo not drawn),normalized growth,[1],0.342 (active)
same,normalized growth,[2],0.454 (active)
same,normalized growth,[3],0.425 (active)
same,normalized growth,[4],0.854 (active)
same,normalized growth,[5],0.489 (active)
same,normalized growth,[6],0.867 (active)
same,normalized growth,[7],0.463 (active)
same,normalized growth,[8],0.199 (active)
same,normalized growth,[9],0.541 (active)
same,normalized growth,[10],0.585 (active)
same,normalized growth,[11],0.444 (active)
same,normalized growth,[12],0.848 (active)
same,normalized growth,[13],0.218 (active)
same,normalized growth,[14],0.761 (active)
same,normalized growth,[15],0.529 (active)
same,normalized growth,[16],0.219 (active)
same,normalized growth,[17],0.901
same,normalized growth,[18],0.562 (active)
same,normalized growth,[19],0.268 (active)
same,normalized growth,[20],0.218 (active)
same,normalized growth,[21],0.512 (active)
same,normalized growth,[22],0.849
same,normalized growth,[23],0.796 (active)
same,normalized growth,[24],0.855 (active)
same,normalized growth,"S. cerevisiae deletion strains, locus YOL006C, strain TOP1, stronger effect = lower value",0.774
same,normalized growth,[25],0.211 (active)
same,normalized growth,[26],0.845 (active)
same,normalized growth,[27],0.718
O=C1C=C(Cl)CC(c2ccc(C(F)(F)F)cc2)C1 (stereo not drawn),normalized growth,[1],1
same,normalized growth,[2],0.988
same,normalized growth,"S. cerevisiae deletion strains, locus YCL061C, strain MRC1, stronger effect = lower value",1.01
same,normalized growth,[3],0.995
same,normalized growth,[4],1.03
same,normalized growth,[5],1.1
same,normalized growth,[6],1.03
same,normalized growth,[7],1.01
same,normalized growth,[8],0.987
same,normalized growth,[9],0.975
same,normalized growth,[10],1.01
same,normalized growth,[11],1.02
same,normalized growth,[12],0.983
same,normalized growth,[13],0.936
same,normalized growth,[14],0.986
same,normalized growth,[15],1.06
same,normalized growth,[16],0.94
same,normalized growth,[17],1.04
same,normalized growth,[18],1.01
same,normalized growth,[19],0.989
same,normalized growth,[20],1.01
same,normalized growth,"S. cerevisiae deletion strains, locus YNL128W, strain TEP1, stronger effect = lower value",0.987
same,normalized growth,[21],0.992
same,normalized growth,[22],0.985
same,normalized growth,[23],0.991
same,normalized growth,[24],1.02
same,normalized growth,[25],1.14
same,normalized growth,[26],1.02
same,normalized growth,[27],1.03
same,normalized growth,"S. cerevisiae strains, strain wild type, stronger effect = lower value",0.971

# — PubChem BioAssay AID1159580 (chemical genetic matrix, 2015)
